Consider 40 sequences from the OligoGym collection.
Note: reference of the scale not given here.

One experiment concerns the target C19orf26. Briefly: pooled miR-30 sensor sort-seq; sequence = guide strand. The following applies: shRNA.
As for TTCCACTTCTTGACCTTGAAAT, the sensor-assay potency score (higher = more potent) is -1.35. Take TTCTTGACCTTGAAATAGGGGC: the sensor-assay potency score (higher = more potent) was -0.421.

TTGCAGAGGAGCAGGACGCCAG had a sensor-assay potency score (higher = more potent) of -1.16. As for TCCGTCAGTGTGTACCGGCGAC, the sensor-assay potency score (higher = more potent) is -0.95.

In the case of TTGTCCAGGTAGGTGGTGGTGG, the sensor-assay potency score (higher = more potent) was -0.893. On the same count and under the same terms, in the case of TTGTCCTGCGTCTTGCGGCTCT it was -0.61; in that of TTCGGTCTCCGCATCCTGGCAC, -0.126. TGAGTCACACTCGTGGATGGTG registered a sensor-assay potency score (higher = more potent) of -0.617.

With TCGCCTGAGTCACACTCGTGGA, the sensor-assay potency score (higher = more potent) was -1.57.

The target in a further experiment is C19orf33. The description is as above. The following applies: shRNA.
In turn, TTCTCCTTCTTCTTCACTTTGG registered a sensor-assay potency score (higher = more potent) of -0.173. On the same count and under the same terms, under ATCCGTGTCCGAATCGCTGGAG stands -0.418. The sequence ACATCCGTGTCCGAATCGCTGG displayed a sensor-assay potency score (higher = more potent) of -1.43. As to TCCGAATCGCTGGAGCTGCTGC, the sensor-assay potency score (higher = more potent) was -0.94. For TTCTTCTTCACTTTGGGCTTCT, the sensor-assay potency score (higher = more potent) was 0.272. As to TCTCGTGCTGCTTGGAGCCAGC, the sensor-assay potency score (higher = more potent) was -1.2. For the sequence AACTTTGTGGGGACTGAGCTTG, the sensor-assay potency score (higher = more potent) is -0.364. For the sequence TCCGTGTCCGAATCGCTGGAGC, the sensor-assay potency score (higher = more potent) was -1.74.

With AAGAGCTGTGGTGTCCTTGCTT, the sensor-assay potency score (higher = more potent) came to 0.114. The sequence TTCACTTTGGGCTTCTTGGCCT displayed a sensor-assay potency score (higher = more potent) of -0.157. TCTCCTTCTTCTTCACTTTGGG came in with a sensor-assay potency score (higher = more potent) of -0.407.

With TGAGCTTGGGATCTCCCCCGTG, the sensor-assay potency score (higher = more potent) is -0.899.

The next experiment addresses C19orf43. Described as above. The settings on record: shRNA.
As for TTGGCTACTATTCCCGTCTTGA, the sensor-assay potency score (higher = more potent) was found to be 0.118.

On to TGTTCTATGAAGTCTCACGAGG, for which the sensor-assay potency score (higher = more potent) was -1.02.

The sequence TAATACCTCATCCTCCGTCTTC showed a sensor-assay potency score (higher = more potent) of -0.695. The sequence TTATCATCGTCACCGCACTGGT had a sensor-assay potency score (higher = more potent) of -1.04. On to AACAGCTCCAGGAAGCTGCCGT, for which the sensor-assay potency score (higher = more potent) was -0.55. Still for that read-out and setting: in the case of TTTATCATCGTCACCGCACTGG it was 0.198; in that of TTGAACAGCTCCAGGAAGCTGC, -0.652; in that of TAAATAGTTATGTACATCGCAG, -0.74. The sequence TACTTGTTAATACCTCATCCTC yielded a sensor-assay potency score (higher = more potent) of -0.735.

As to TTGGCGAACAAGTTCACGCCGC, the sensor-assay potency score (higher = more potent) was -0.437. Turning to TTGAGGGCTAGTTTGTTCCCGC, the sensor-assay potency score (higher = more potent) was -0.869. As for ATCATCGTCACCGCACTGGTGA, the sensor-assay potency score (higher = more potent) is -0.305.

The next experiment has as its target C19orf48. The experiment is described as above. The following applies: shRNA.
TGTCCTTGAGAGCCAGGCCCAG registered a sensor-assay potency score (higher = more potent) of -1.6.

Regarding TCCTTGTGCACTGGGTTGGGTC, the sensor-assay potency score (higher = more potent) is -1.63. TTGGGTCCCAGCATGAGCCTGG displayed a sensor-assay potency score (higher = more potent) of -0.0945. TTATCCACCTTCTCCTGGGTGT showed a sensor-assay potency score (higher = more potent) of -0.455. Regarding TGGAGCACCAGGCCAGGCGGTG, the sensor-assay potency score (higher = more potent) was -1.89.

For the sequence TTCTGGCCTGCTTCACCCCTGG, the sensor-assay potency score (higher = more potent) was -0.772. The sequence TAGGCCTGGTCACAATAGGGAA registered a sensor-assay potency score (higher = more potent) of -1.64.
